# Screens from PubChem BioAssay.
# Compounds with a hit are over-represented: about 6% of the library has one in this group of screens.
# DRD3 agonist – qHTS of D3 Dopamine Receptor Agonist: qHTS; D3R DiscoveRx beta-arrestin cells, luminescence, 90 min; 410,000 tested, 0.58% active; AID 652048, 2013; max activation, %; D(3) dopamine receptor (Homo sapiens), P35462; in the data active = max activation above about 30%; note: 0% is about no effect
# Target sequence (P35462 whole entry, looked up): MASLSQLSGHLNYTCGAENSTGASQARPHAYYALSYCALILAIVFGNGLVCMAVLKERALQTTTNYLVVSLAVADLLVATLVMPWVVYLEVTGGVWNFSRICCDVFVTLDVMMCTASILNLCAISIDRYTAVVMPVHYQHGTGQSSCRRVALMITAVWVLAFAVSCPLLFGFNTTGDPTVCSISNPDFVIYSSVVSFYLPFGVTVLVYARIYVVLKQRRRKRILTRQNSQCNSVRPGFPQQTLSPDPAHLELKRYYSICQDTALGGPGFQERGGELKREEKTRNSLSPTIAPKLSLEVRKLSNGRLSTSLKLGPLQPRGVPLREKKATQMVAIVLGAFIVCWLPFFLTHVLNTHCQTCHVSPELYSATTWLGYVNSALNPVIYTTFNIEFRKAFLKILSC
#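 Cells at 1500/well, incubated overnight, then treated with pinned compounds (dopamine as control) for 90 min at 37 degrees C. DiscoveRx reagent added for 30 - 60 minutes at room temperature; luminescence read.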
# D1 antagonist – Antagonist of Human D 1 Dopamine Receptor: qHTS; D(1A) dopamine receptor (Homo sapiens), P21728; HEK293 TREx D1 cells, calcium flux, dopamine EC80; active compounds read low; activity change, negative = inhibition, % at 10 µM; 360,000 tested, 3.2% active; AID 504652, 2011; in the data active = activity change below about -30%; note: % is set by controls: 0 for no effect and ±100 for the full control effect
#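 Using tetracycline-induced force-coupled D1 Hek293 cells and a calcium dye, signals were followed for 180 s after compound, then for 180 s after EC80 dopamine, to detect inhibitors.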
# D1 PAM – Potentiators of Human D1 Dopamine Receptor: qHTS; D(1A) dopamine receptor (Homo sapiens), P21728; HEK293 TREx D1 cells, calcium flux, dopamine EC20 potentiation; potentiation, % at 10 µM; 360,000 tested, 0.036% active; in the data active = potentiation above about 30%; note: 0% is about no effect
# D3 antag – qHTS of D3 Dopamine Receptor Antagonist: qHTS; D(3) dopamine receptor (Homo sapiens), P35462; D3R cells, DiscoveRx beta-arrestin luminescence, antagonist mode; active compounds read low; max response, negative = inhibition, %; 360,000 tested, 2.5% active; AID 652054, 2013; in the data active = max response below about -50%; inconclusive = no clear call, values can overlap the other calls; note: % is set by controls: 0 for no effect and ±100 for the full control effect
#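 Cells plated overnight at 1500 cells/well, then exposed to library compounds with dopamine controls for 90 minutes at 37 degrees C. DiscoveRx reagent added for 30–60 minutes at room temperature; luminescence read, quantitative HTS format.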
# D1 ag – Allosteric Agonists of the Human D1 Dopamine Receptor: qHTS. HEK293 T-REx D1 cells, calcium flux, agonist mode. 360,000 tested, 1% active. AID 504660, 2011. D(1A) dopamine receptor (Homo sapiens), P21728. activation, % at 2 µM; in the data active = activation above about 30%; note: 0% is about no effect
#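 Tetracycline-induced HEK293 TREx D1 cells, force-coupled to calcium signalling, were dye-loaded with a no-wash calcium kit. Compound was pin-added after a 10 s baseline. Fluorescence was read kinetically at 1 cycle/s for 180 s, with calcium rises flagged as agonism.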
# The depositor's hits bear a star; u = inconclusive; x = no result shown; ! = a repeat was not active.
SMILES,DRD3 agonist,D1 antagonist,D1 PAM,D3 antag,D1 ag
O=c1c2ccccc2n(Cc2cccc(F)c2)c(=O)n1Cc1ccccc1Cl,4.2,1.0,-0.9,x,4.4
O=C(Cc1c[nH]c2ccccc12)Nc1cccc(S(=O)(=O)N2CCCCC2)c1,x,-30.3*,-8.1,x,-0.1
O=C(CN1C(=O)COc2ccc(S(=O)(=O)N3CCCCCC3)cc21)N1CCN(c2ccc(F)cc2)CC1,-24.0,14.4,2.1,x,0.0
Cc1ccc(NC(=O)CN2C(=O)COc3ccc(S(=O)(=O)N4CCCC4)cc32)c(C)c1,-3.4,-47.3*,-9.7,-12.7,2.5
COc1ccc(CCC(C)NCc2cc(OC)cc(OC)c2)cc1 (configuration not stated),-5.8,-28.5,-6.3,12.7,8.0
Cc1cc(C)n2cc(CSCC(=O)O)nc2n1,3.7,-35.1*,-6.2,11.3,0.4
Cc1ccc(NC(=O)C(=O)NCc2ccco2)cc1,-2.0,-30.7*,-2.2,x,-3.0
COc1ccccc1N1CC(C)(C)C(=O)N(C(=O)c2ccc(C)cc2)C1=S,28.5,-44.5*,-2.4,6.3,4.9
CCN1CCN(C(=O)c2ccc3c(c2)N(Cc2cccc(Cl)c2)C(=O)c2ccccc2S3=O)CC1 (configuration not stated),-22.6,-6.6,-5.3,x,4.2
Cc1n[nH]c2ccc(Br)cc2c1=O,1.6,x,x,24.5,x
Cc1ccc(NC(=O)C2CCN(S(=O)(=O)c3ccc4[nH]c(=O)ccc4c3)CC2)cc1C,6.4,1.6,3.7,x,2.0
COc1cc2nc(Nc3ccc(C)c(C)c3)nc(N)c2cc1OC,0.7,-35.3*!,-3.2,0.7,0.6
COc1ccc(CCN(C)CCC(=O)Nc2cccc(C)c2)cc1OC,-13.8,-32.6*,-4.9,-21.6,3.2
CC(=O)/C(=N\Nc1ccccc1)Sc1nnc(-c2ccccc2)n1-c1ccccc1,-5.8,2.9,-1.0,-97.4*,3.5
COc1cc(OC)c(OC)cc1CN1CCCC(C(=O)c2ccc3c(c2)OCO3)C1 (configuration not stated),-17.5,-9.8,-4.8,-93.2*,0.8
Cc1cc2nc(-c3ccc(OCc4ccccc4C)cc3)cc(C(F)(F)F)n2n1,0.9,-0.1,-3.4,x,-0.6
Cc1nc(SCC(=O)NCC2CCCO2)c2c3c(sc2n1)CCCC3 (configuration not stated),7.5,-1.6,2.3,1.0,-0.7
CCc1ccc(NC(=S)NCc2cccnc2)cc1,1.8,3.1,-2.0,-5.6,0.9
CC(Cc1cccnc1)NC(=O)c1cc(COc2c(F)cccc2F)on1 (configuration not stated),5.3,6.3,2.5,1.0,4.8
Cc1ccc(C)c(CN2C(=O)c3ccccc3S(=O)(=O)c3ccc(C(=O)N4CCOCC4)cc32)c1,-3.7,3.6,4.2,x,10.2
COc1ccc(-c2ccc(-c3cc(=O)oc4cc(OC)c(OC)c(OC)c34)cc2)cc1OC,34.1*,x,x,2.7,x
CC[C@]12c3[nH]c4cc(-c5ccco5)ccc4c3CCN1C(=O)[C@@H](CC(=O)NCC13CC4CC(CC(C4)C1)C3)C[C@@H]2C(=O)N1CCN(C(=O)C2CC2)CC1,-45.7,x,x,-53.7*,x
Cc1ccccc1-n1c2nc(=O)[nH]c(=O)c-2cc2c(Cl)cccc21,-2.2,3.9,-0.3,x,5.9
CCCOc1cc(C)c(S(=O)(=O)N2CCOCC2)cc1C,x,11.7,-3.4,x,0.9
O=C(CNC1CCCCC1)Nc1ccc(S(=O)(=O)N2CCCCC2)cc1,1.3,3.0,42.8*,2.1,152.6*
Cc1noc(C)c1CN(C(=S)NC(C)C)c1ccccc1,-7.4,-32.3*,-4.7,-7.9,3.1
COc1ccc(C2CC(=O)c3cnc(Nc4cc(C)cc(C)c4)nc3C2)cc1 (configuration not stated),48.9*,-10.7,-5.7,-9.9,1.9
CCC(C)NC(=O)C1CCN(S(=O)(=O)c2ccc3c(c2)CC(C)N3C(C)=O)CC1 (configuration not stated),-3.6,-5.2,5.4,-11.9,-0.4
O=S(=O)(c1ccccc1)N1CCN(C2CCN(Cc3ccccc3)CC2)CC1,-13.8,9.6,2.3,u,2.7
